Results filed as inconclusive are left out. Where a call stands in place of a potency, no number is given. Activity calls are given as the source filed them. Unless noted, calls come from the whole dose curve.
What was measured:
[1] = Nuclear factor erythroid 2-related factor 2/antioxidant responsive element (Nrf2/ARE) small molecule agonists: qHTS cell viability counter screen in human keratinocytes (AID 1919968; active = well fitted curve in the direction sought with a large enough effect in the repeat runs; an effect the other way counts as inactive or inconclusive; note: nearly all actives have a fitted effect of over 55% in size; note: potency is the fitted concentration of half-maximal effect)
Summary of the method: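 Cytotoxicity was multiplexed with the Nrf2/ARE luciferase assay in the same wells. Stably transfected HaCaT keratinocytes were treated with test compounds for 23 h at 37 C. Cell viability was then measured by CellTiter-Fluor fluorescence.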

[2] = Nuclear factor erythroid 2-related factor 2/antioxidant responsive element (Nrf2/ARE) small molecule agonists: luciferase reporter gene qHTS assay in human keratinocytes (AID 1919969); note: nearly all actives have a fitted effect of over 35% in size; note: potency is the fitted concentration of half-maximal effect
[3] = target: Gonadotropin-releasing hormone receptor (Homo sapiens) (UniProt P30968); experiment: Human gonadotropin-releasing hormone receptor (GnRHR) small molecule agonists, calcium flux assay in GnRHR-HEK293 cells (AID 1920063); note: nearly all actives have a fitted effect of over 35% in size
Chain of Gonadotropin-releasing hormone receptor (Homo sapiens) (P30968 whole entry, looked up): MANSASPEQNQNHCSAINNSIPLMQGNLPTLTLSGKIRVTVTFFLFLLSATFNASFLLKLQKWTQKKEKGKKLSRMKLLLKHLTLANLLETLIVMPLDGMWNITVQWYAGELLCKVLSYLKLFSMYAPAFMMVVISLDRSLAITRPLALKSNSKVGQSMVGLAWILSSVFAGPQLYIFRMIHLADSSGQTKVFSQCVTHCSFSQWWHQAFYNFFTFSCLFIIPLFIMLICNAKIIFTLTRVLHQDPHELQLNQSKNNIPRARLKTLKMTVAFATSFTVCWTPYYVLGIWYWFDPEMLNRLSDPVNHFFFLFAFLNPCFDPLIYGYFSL
Summary of the method: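 Agonist activity was measured as intracellular calcium flux in HEK293 cells engineered to stably express human GnRHR. After dye loading for 1 hour at 37 C, compounds in DMSO were added and fluorescence was followed for 3 minutes.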

[4] = target: KiSS-1 receptor (Homo sapiens) (UniProt Q969F8); experiment: Human kisspeptin (KISS1R) small molecule agonists, calcium flux assay in KISS1R-HEK293 cells (AID 1920064; active = well fitted curve in the direction sought with a large enough effect in the repeat runs; an effect the other way counts as inactive or inconclusive)
Chain of KiSS-1 receptor (Homo sapiens) (Q969F8 whole entry, looked up): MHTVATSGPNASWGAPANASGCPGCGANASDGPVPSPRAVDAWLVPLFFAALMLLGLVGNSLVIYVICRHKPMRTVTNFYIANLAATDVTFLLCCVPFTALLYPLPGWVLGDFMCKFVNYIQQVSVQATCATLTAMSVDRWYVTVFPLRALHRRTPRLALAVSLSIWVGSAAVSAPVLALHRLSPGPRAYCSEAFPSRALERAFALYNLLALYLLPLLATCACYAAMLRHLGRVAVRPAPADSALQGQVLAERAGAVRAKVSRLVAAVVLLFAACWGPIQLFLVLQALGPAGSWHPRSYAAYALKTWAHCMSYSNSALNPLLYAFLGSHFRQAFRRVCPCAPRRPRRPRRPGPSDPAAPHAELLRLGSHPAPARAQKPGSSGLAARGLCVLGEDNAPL
Summary of the method: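 Agonist activity is monitored as intracellular calcium rise in engineered HEK293 cells carrying human KISS1R. Cells are dye-loaded for 1 h at 37 C before compound addition, and fluorescence is recorded for 3 min.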

[5] = p53 small molecule agonists, cell-based qHTS assay with human liver microsomes (AID 1963577)
Summary of the method: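 Compounds act here after metabolic activation: human liver microsomes and NADPH, both at 0.5 mg/mL final, were co-added to p53RE-bla cells. Incubation ran 16 h at 37 C, followed by LiveBLAzer detection.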

[6] = p53 small molecule agonists, cell-based qHTS assay with rat liver microsomes (AID 1963578)
Summary of the method: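 Read-out is beta-lactamase reporter fluorescence (LiveBLAzer, 2 h, room temperature, dark) in p53RE-bla cells treated 16 h at 37 C with compound, rat liver microsomes and NADPH, both 0.5 mg/mL final.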

[7] = p53 small molecule agonists, cell-based qHTS assay with human liver microsomes: qHTS cell viability counter screen (AID 1963579); note: nearly all actives have a fitted effect of over 45% in size; note: potency is the fitted concentration of half-maximal effect
Summary of the method: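 Cells carrying the p53 response-element beta-lactamase reporter are treated for 16 h at 37 C with test compounds in the presence of human liver microsomes and NADPH (both 0.5 mg/mL final); ATP-based CellTiter-Glo luminescence then reports viability.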

[8] = p53 small molecule agonists, cell-based qHTS assay with rat liver microsomes: qHTS cell viability counter screen (AID 1963580); note: nearly all actives have a fitted effect of over 45% in size; note: potency is the fitted concentration of half-maximal effect
Summary of the method: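 Cytotoxicity counter screen: intracellular ATP read by CellTiter-Glo luminescence in the p53 reporter wells. HCT-116 p53RE-bla cells were treated for 16 h at 37 C alongside rat liver microsomes and NADPH, each 0.5 mg/mL final.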

[9] = p53 small molecule agonists, cell-based qHTS assay: qHTS cell viability counter screen (AID 1963581); note: nearly all actives have a fitted effect of over 45% in size; note: potency is the fitted concentration of half-maximal effect
Summary of the method: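 Viability was counter-screened in parallel with the p53 agonist reporter by measuring intracellular ATP luminescence in the same HCT-116 p53RE-bla wells after 16 h compound treatment at 37 C.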

[10] = target: 5-hydroxytryptamine receptor 2A (Homo sapiens) (UniProt P28223); experiment: 5-hydroxytryptamine receptor 2A (HTR2A) small molecule agonists, cell-based qHTS assay (AID 1963587); note: nearly all actives have a fitted effect of over 30% in size; note: potency is the fitted concentration of half-maximal effect
Chain of 5-hydroxytryptamine receptor 2A (Homo sapiens) (P28223 whole entry, looked up): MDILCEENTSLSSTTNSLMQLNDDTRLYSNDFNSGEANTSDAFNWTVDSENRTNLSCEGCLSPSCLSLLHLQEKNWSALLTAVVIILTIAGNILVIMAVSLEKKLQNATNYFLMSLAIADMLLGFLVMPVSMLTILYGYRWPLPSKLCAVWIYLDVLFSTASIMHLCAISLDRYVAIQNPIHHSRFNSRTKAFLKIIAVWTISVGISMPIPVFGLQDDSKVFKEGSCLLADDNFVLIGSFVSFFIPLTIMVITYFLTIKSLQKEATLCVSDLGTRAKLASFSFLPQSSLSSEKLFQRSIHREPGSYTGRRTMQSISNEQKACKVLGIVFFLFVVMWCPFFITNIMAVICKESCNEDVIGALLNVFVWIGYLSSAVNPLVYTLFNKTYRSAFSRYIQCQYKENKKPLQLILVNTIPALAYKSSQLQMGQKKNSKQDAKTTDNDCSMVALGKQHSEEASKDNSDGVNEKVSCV
Summary of the method: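 Kinetic calcium-flux fluorescence (2 min, 1 sec intervals) after compound addition in agonist mode. HTR2A-CHO cells were cultured 18 h, then dye-loaded 1 h at 37 C.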

[11] = target: Muscarinic acetylcholine receptor M1 (Homo sapiens) (UniProt P11229); experiment: Cholinergic receptor muscarinic 1 (CHRM1) small molecule antagonists, cell-based qHTS assay (AID 1963588); note: nearly all actives have a fitted effect of over 40% in size; note: potency is the fitted concentration of half-maximal effect
Chain of Muscarinic acetylcholine receptor M1 (Homo sapiens) (P11229 whole entry, looked up): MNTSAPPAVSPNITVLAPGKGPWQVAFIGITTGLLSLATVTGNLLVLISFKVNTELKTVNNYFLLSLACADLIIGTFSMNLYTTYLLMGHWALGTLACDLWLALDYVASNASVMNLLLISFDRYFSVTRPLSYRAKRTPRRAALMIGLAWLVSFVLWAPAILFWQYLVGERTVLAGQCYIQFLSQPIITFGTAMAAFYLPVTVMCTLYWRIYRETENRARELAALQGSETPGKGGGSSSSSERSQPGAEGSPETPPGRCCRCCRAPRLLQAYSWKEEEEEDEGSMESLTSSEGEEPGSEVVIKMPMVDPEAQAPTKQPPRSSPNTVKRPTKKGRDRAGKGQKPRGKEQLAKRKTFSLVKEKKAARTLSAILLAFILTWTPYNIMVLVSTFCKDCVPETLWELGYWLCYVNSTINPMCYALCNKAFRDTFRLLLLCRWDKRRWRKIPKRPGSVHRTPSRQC
Summary of the method: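 Compounds were tested at 15 concentrations in three independent runs. Dye-loaded CHRM1-CHO cells were exposed 5 min at room temperature before stimulation by acetylcholine added at 50nM. Intracellular calcium was read kinetically on FDSS for 3 min.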

[12] = target: Muscarinic acetylcholine receptor M1 (Homo sapiens) (UniProt P11229); experiment: Cholinergic receptor muscarinic 1 (CHRM1) small molecule agonists, cell-based qHTS assay (AID 1963589); note: nearly all actives have a fitted effect of over 35% in size
Summary of the method: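 Cells were plated and incubated 18 h at 37 C/5% CO2, loaded with calcium dye for 1 h at 37 C, then treated with compounds in DMSO. Fluorescence was recorded kinetically at 1 sec intervals.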

[13] = cAMP Responsive Elements (CRE) small molecule agonists, cell-based qHTS assay (AID 1963590)
Summary of the method: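 Cells carrying a CRE-driven beta-lactamase reporter (HEK 293T) are seeded, incubated overnight (18 h), and treated with test compounds for 3 h at 37 C; reporter activity is then detected with a FRET substrate after 2 h at room temperature.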

[14] = target: Beta-2 adrenergic receptor (Homo sapiens) (UniProt P07550); experiment: Adrenergic beta2 receptor (ADRB2) small molecule antagonists, cell-based qHTS assay (AID 1963592); note: series mostly up to about 92 µM; nearly all actives have a fitted effect of over 50% in size
Chain of Beta-2 adrenergic receptor (Homo sapiens) (P07550 whole entry, looked up): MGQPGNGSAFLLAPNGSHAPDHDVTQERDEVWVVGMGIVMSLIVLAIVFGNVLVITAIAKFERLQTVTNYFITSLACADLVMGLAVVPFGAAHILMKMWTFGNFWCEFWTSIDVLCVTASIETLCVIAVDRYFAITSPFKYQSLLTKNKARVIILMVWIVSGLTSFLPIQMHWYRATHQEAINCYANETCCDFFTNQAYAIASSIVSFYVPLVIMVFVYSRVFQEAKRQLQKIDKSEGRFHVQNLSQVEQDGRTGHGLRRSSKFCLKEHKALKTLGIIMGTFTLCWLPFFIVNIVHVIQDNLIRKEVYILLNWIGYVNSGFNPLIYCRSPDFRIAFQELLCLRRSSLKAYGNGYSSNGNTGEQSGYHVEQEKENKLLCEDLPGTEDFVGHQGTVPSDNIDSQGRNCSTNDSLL
Summary of the method: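 Assay format: CHO-ADRB2 cells, 18-20hr seeding at 37C/5% CO2, then compound plus 1nM isoproterenol agonist mix for 0.5hr RT. Homogeneous time-resolved fluorescence cAMP detection after 1hr, expressed as 665/615 nm ratio.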

[15] = target: Beta-2 adrenergic receptor (Homo sapiens) (UniProt P07550); experiment: Adrenergic beta2 receptor (ADRB2) small molecule agonists, cell-based qHTS assay (AID 1963593);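 note: CHO cells stably overexpressing human ADRB2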
Summary of the method: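 CHO cells stably over-expressing ADRB2 were plated overnight at 37C, then dosed with compounds plus a stimulation mix containing 100uM IBMX and 25uM Ro-20-1724 for 0.5hr at room temperature. cAMP was measured by HTRF competition, 1hr.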

[16] = target: D(2) dopamine receptor (Homo sapiens) (UniProt P14416); experiment: Dopamine D2 receptor (DRD2) small molecule agonists, cell-based qHTS assay (AID 1963594); note: nearly all actives have a fitted effect of over 35% in size
Chain of D(2) dopamine receptor (Homo sapiens) (P14416 whole entry, looked up): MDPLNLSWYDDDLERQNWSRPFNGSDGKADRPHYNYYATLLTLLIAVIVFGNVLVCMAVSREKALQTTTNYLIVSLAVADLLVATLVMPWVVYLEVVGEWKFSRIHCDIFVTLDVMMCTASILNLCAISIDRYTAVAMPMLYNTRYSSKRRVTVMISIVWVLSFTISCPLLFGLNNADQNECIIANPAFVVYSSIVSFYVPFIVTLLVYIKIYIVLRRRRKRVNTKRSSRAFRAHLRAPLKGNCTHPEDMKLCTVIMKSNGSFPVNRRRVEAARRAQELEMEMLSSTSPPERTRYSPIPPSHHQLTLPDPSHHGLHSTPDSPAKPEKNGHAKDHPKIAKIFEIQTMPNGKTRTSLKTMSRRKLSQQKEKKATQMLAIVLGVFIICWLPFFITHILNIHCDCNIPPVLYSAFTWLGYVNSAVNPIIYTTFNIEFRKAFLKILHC
Summary of the method: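 cAMP accumulation in DRD2-HEK293 cells measured by HTRF after 1 h detection; compounds added 10 min before NKH477 (200nM […]) forskolin-analogue stimulation, 30 min at room temperature, with Ro20-1724 present at 0.1 mM final.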

[17] = target: D(2) dopamine receptor (Homo sapiens) (UniProt P14416); experiment: Dopamine D2 receptor (DRD2) small molecule antagonists, cell-based qHTS assay (AID 1963595; active = well fitted inhibition curve with a large enough effect in the signal ratio in the repeat runs, with a control signal flat; the % refers to the signal ratio)
Summary of the method: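 Antagonist mode in DRD2-HEK293 cells: after compound addition with 0.1 mM Ro20-1724, cells received quinpirole (12 nM) and NKH477 (200 nM) for 30 min at room temperature; HTRF cAMP read after 1 h detection.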

[18] = target: 5-hydroxytryptamine receptor 2A (Homo sapiens) (UniProt P28223); experiment: 5-hydroxytryptamine receptor 2A (HTR2A) small molecule antagonists, cell-based qHTS assay (AID 1963586); note: nearly all actives have a fitted effect of over 45% in size
Summary of the method: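 CHO cells stably expressing human HTR2A were plated for 18 h at 37 C, then loaded with calcium dye for 1 h. Compounds were preincubated 5 min at room temperature before DOI (4 nM solution) was added. Kinetic fluorescence was read for 3 min.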

[19] = cAMP Responsive Elements (CRE) small molecule antagonists, cell-based qHTS assay (AID 1963591; active = well fitted inhibition curve with a large enough effect in the signal ratio in the repeat runs, not every such curve was filed as active; the % refers to the signal ratio)
Summary of the method: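 Cells (CRE-bla HEK 293T, DMEM with 10% dialyzed FBS and 25 mM HEPES) are seeded and incubated 18 h. Compounds are added with NKH477 agonist at 0.25 uM final for 3 h, then FRET substrate for 2 h.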

[20] = G protein-coupled receptor (GPCR) small molecule agonists, calcium flux assay: HEK293 wild type cell line counter screen (AID 1920065)
Summary of the method: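 Seed cells, incubate 18 h (37 C, 5% CO2); add calcium dye, 1 h at 37 C; pin-transfer compounds, ATP control or DMSO; read fluorescence 480/540 nm each second for 3 min.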

Row | SMILES | Potency [1] | Potency [2] | Potency [3] | Potency [4] | Potency [5] | Potency [6] | Potency [7] | Potency [8] | Potency [9] | Potency [10] | Potency [11] | Potency [12] | Potency [13] | Potency [14] | Potency [15] | Potency [16] | Potency [17] | Potency [18] | Potency [19] | Potency [20]
1 | N[C@@H]1C[C@H]1c1ccccc1 | inactive | inactive | inactive | inactive | inactive | inactive | inactive | inactive | inactive | 8.49 µM (active) | inactive | inactive | inactive | inactive | inactive | inactive | inactive | – | – | –
2 | Cc1ccc(-c2c(Cl)nc(C#N)n2S(=O)(=O)N(C)C)cc1 | 15.3 µM (active) | 9.68 µM (active) | inactive | inactive | inactive | – | inactive | inactive | inactive | inactive | inactive | inactive | – | inactive | – | inactive | inactive | inactive | – | –
3 | CC(C)=CCOc1c2occc2cc2ccc(=O)oc12 | inactive | inactive | inactive | inactive | inactive | inactive | inactive | inactive | inactive | inactive | inactive | inactive | – | inactive | inactive | inactive | inactive | inactive | inactive | –
4 | O=c1[nH]c2ccccc2n1C1CCNCC1 | inactive | inactive | inactive | inactive | inactive | inactive | inactive | inactive | inactive | inactive | inactive | inactive | inactive | – | – | – | – | inactive | inactive | –
5 | CN1COCN(Cc2cnc(Cl)s2)/C1=N\[N+](=O)[O-] | inactive | inactive | inactive | inactive | – | inactive | inactive | inactive | inactive | inactive | inactive | inactive | inactive | inactive | inactive | inactive | inactive | inactive | inactive | –
6 | N#CNC#N | inactive | inactive | inactive | inactive | inactive | inactive | – | inactive | – | – | inactive | inactive | inactive | inactive | – | inactive | inactive | inactive | inactive | –
7 | CCN(CC)C(=O)N[C@@H]1C=C2c3cccc4[nH]cc(c34)C[C@@H]2N(C)C1 | inactive | inactive | inactive | inactive | inactive | inactive | inactive | – | inactive | – | – | – | inactive | – | – | – | inactive | – | inactive | –
8 | CC(C)C(Br)C(=O)NC(N)=O (stereo unspecified) | inactive | inactive | inactive | inactive | – | – | – | inactive | inactive | – | – | – | inactive | inactive | – | inactive | inactive | – | inactive | –
9 | O=CC=O | inactive | inactive | inactive | inactive | – | – | inactive | inactive | inactive | inactive | inactive | inactive | – | inactive | – | inactive | inactive | inactive | inactive | –
10 | CCC1(CCC(C)C)C(=O)NC(=O)NC1=O | inactive | inactive | inactive | inactive | – | – | inactive | inactive | inactive | – | – | – | inactive | inactive | – | inactive | inactive | – | – | –
11 | COP(N)(=S)OC | inactive | inactive | inactive | inactive | – | – | inactive | inactive | inactive | inactive | inactive | inactive | inactive | inactive | – | inactive | inactive | inactive | inactive | –
12 | CCOCn1c(-c2ccc(Cl)cc2)c(C#N)c(Br)c1C(F)(F)F | 34.4 µM (active) | 24.3 µM (active) | inactive | inactive | – | – | 22.9 µM (active) | 22.9 µM (active) | 10.2 µM (active) | inactive | inactive | inactive | – | – | – | inactive | inactive | inactive | – | –
13 | CCOC(=O)c1cn2nc(OP(=S)(OCC)OCC)cc2nc1C | inactive | inactive | inactive | inactive | – | – | – | inactive | inactive | inactive | – | inactive | – | inactive | inactive | inactive | inactive | inactive | – | –
14 | Oc1cccc(Cl)c1 | inactive | inactive | inactive | – | inactive | inactive | inactive | inactive | inactive | inactive | inactive | inactive | inactive | inactive | – | inactive | inactive | inactive | inactive | inactive
15 | CCCN(CCC)c1c([N+](=O)[O-])cc(S(C)(=O)=O)cc1[N+](=O)[O-] | inactive | inactive | inactive | inactive | – | – | inactive | inactive | inactive | inactive | 10.6 µM (active) | inactive | – | – | inactive | inactive | inactive | inactive | inactive | –
16 | CC(C)(OO)c1ccccc1 | inactive | inactive | inactive | inactive | – | inactive | – | inactive | inactive | inactive | inactive | inactive | inactive | inactive | – | – | inactive | inactive | inactive | –
17 | CC(=O)CCc1ccc2c(c1)OCO2 | inactive | inactive | inactive | – | inactive | inactive | inactive | – | inactive | inactive | inactive | inactive | inactive | inactive | inactive | inactive | inactive | inactive | inactive | inactive
18 | ClP(Cl)(Cl)(Cl)Cl | inactive | inactive | inactive | – | inactive | inactive | inactive | – | inactive | inactive | inactive | inactive | inactive | inactive | inactive | inactive | inactive | – | inactive | inactive
